As usually defined, the inhibition is the drop in the measured response relative to a control, in per cent.

The source of these data is PubChem BioAssay.

The structures appear in SMILES notation. Results filed as inconclusive are left out. Calls of active or inactive are those of the source.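 How the source made its calls, unless noted: active means response below a set limit, under 55% cells CD8-positive and vesicle-bound, and CD8 cells' 90th-percentile brightness under 279; inactive means the rest.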

Experiment [1] is described as follows: yeast TOR pathway RPL19A-GFP modulators, primary screen, cell-based, S. cerevisiae, multiplex flow cytometry (AID 1862; in the data active means percent of DMSO control GFP below about 86%;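 further: lower values mimic rapamycin by blocking the RPL19A rise seen in DMSO cells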). To be noted: S. cerevisiae RPL19A-GFP strain, flow cytometry fluorescence, 3 h; at 10 µM; stronger effect = lower value. Background: Flow cytometry measures light scatter and fluorescence of single cells or particles in a stream.
Experiment [2] can be described thus: modulators of MEP2-GFP levels in yeast, primary screen, S. cerevisiae, multiplex flow cytometry (AID 1867;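 active means GFP response, as percent of the DMSO control, above the screen-wide mean plus 3 SD, about 139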;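 further: median GFP channel fluorescence of barcode-gated MEP2-GFP cells measured by flow cytometry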). To be noted: S. cerevisiae MEP2-GFP strain, 3 h, at 10 µM, stronger effect = higher value, 100% means same as DMSO wells.
Experiment [3] can be described thus: modulators of CIT2-GFP expression in yeast, primary screen, S. cerevisiae, GFP fusion, multiplex flow cytometry (AID 1870;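 active means percent response above a set limit, the screen-wide mean plus 3 SD, cut at about 130% in these data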;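 further: barcoded CIT2-GFP strain pooled with four other GFP strains with rapamycin as positive control; median GFP fluorescence per well over plate mean of DMSO wells so 100% = DMSO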). As to conditions: 3 h, at 10 µM, stronger effect = higher value.
Experiment [4] can be described thus: modulators of LAP4-GFP expression in yeast, primary screen, S. cerevisiae, multiplex flow cytometry (AID 1873;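 active means GFP signal, as percent of the solvent control, above the screen mean plus 3 SD, about 149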). To be noted: 3 h, at 10 µM, stronger effect = higher value.
Experiment [5] in a line: modulators of AGP1-GFP expression in yeast TOR pathway, primary screen, cell-based, multiplex flow cytometry, S. cerevisiae (AID 1887;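 active means GFP signal above the screen-wide mean plus 3 SD, that is over about 124.5% of the solvent control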;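 further: AGP1-GFP fusion strain of S. cerevisiae within a five-strain barcoded multiplex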). As to conditions: 3 h, at 10 µM, stronger effect = higher value.
Experiment [6] in a line: inhibitors of CD8+ T cell-vesicle binding, pilot screen, LFA-1/ICAM-1 modulator project, MLPCN validation set, flow cytometry (AID 2523).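 On vesicle binding response: mean PE anti-B7-1 fluorescence of CD8+ cells relative to row control; 100% = QL9-loaded vesicles with DMSO vehicle in the same plate row.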 As to conditions: 2C mouse CD8+ T cells, at 7 µM, stronger effect = lower value; double positive events: measured here: CD8+/vesicle+ event percentage.
The target of experiment [7] is Integrin beta-1 (Homo sapiens) + Integrin alpha-4 (Homo sapiens) (UniProt P13612+P05556). The experiment is described as follows: inhibition of HUTS-21 binding to VLA-4, pilot screen, VLA-4 allosteric modulator project, U937 cells, HUTS-21 mAb, flow cytometry, validation set (AID 2674;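 active means inhibition above 50%, about 3 SD of the validation set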;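 further: antibody binding induced by the VLA-4 ligand LDV present at three times its Kd; 0% = LDV ligand with antibody and no compound and 100% = antibody without LDV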). As to conditions: HUTS-21 LIBS mAb binding, at 6.7 µM, stronger effect = higher value, binding induced by LDV ligand.
Chain of Integrin beta-1 (Homo sapiens) + Integrin alpha-4 (Homo sapiens) (P05556 whole entry, looked up): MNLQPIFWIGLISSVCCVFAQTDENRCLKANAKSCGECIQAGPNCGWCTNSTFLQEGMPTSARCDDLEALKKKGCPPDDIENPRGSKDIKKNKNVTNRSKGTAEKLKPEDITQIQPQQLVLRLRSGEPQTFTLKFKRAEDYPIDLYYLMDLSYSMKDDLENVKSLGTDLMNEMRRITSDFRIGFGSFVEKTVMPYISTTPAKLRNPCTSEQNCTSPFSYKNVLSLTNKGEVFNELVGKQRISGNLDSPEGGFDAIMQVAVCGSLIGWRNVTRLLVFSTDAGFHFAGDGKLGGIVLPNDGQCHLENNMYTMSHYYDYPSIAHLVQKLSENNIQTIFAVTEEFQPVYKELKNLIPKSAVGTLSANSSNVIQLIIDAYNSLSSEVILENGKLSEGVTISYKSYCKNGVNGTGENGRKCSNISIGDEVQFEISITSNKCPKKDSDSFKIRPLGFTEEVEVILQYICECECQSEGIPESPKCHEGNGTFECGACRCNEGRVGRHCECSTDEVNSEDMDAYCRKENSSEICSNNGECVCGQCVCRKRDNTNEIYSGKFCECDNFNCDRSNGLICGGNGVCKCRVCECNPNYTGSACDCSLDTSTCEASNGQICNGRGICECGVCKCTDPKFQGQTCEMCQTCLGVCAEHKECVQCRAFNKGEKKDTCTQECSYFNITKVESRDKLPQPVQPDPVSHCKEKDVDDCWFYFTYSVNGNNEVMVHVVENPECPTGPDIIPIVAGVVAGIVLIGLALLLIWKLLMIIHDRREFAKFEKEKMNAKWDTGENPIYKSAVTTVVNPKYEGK
Chain of Integrin beta-1 (Homo sapiens) + Integrin alpha-4 (Homo sapiens) (P13612 whole entry, looked up): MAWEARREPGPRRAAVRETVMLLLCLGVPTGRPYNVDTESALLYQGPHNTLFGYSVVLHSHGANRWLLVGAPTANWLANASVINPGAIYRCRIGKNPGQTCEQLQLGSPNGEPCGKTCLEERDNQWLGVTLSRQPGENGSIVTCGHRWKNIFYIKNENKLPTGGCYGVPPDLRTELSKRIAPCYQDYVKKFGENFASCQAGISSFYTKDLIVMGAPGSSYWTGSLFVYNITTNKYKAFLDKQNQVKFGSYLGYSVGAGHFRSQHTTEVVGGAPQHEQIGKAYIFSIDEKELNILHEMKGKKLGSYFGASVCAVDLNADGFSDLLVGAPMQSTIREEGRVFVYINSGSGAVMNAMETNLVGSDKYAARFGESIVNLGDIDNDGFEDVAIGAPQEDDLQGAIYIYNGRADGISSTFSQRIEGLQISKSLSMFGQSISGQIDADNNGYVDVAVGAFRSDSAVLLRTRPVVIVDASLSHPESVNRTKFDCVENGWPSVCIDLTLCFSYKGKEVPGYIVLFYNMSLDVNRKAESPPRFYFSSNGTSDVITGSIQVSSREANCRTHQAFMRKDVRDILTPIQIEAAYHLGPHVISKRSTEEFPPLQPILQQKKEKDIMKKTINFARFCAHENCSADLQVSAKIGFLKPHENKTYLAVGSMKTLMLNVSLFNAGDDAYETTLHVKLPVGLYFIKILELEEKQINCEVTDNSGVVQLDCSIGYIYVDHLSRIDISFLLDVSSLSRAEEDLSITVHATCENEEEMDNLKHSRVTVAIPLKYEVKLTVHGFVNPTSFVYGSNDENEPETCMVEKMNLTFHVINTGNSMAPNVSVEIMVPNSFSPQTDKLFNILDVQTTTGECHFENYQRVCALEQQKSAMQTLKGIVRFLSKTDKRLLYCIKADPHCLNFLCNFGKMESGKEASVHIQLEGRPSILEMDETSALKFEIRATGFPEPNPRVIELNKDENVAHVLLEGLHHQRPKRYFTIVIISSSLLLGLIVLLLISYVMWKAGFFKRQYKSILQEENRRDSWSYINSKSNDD

Experiment [8] is described as follows: superoxide lowering in aged yeast cells, pilot screen, validation compound set (AID 2706;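 active means superoxide response below 65% of plate, a cut near 3 SD across the whole screen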;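 further: yeast exposed to compound for one week at 30 degrees C before staining; 100% = mean of all compound wells on the same plate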). As to conditions: S. cerevisiae aging, superoxide DHE fluorescence; at 10 µM; stronger effect = lower value.
In experiment [9] the target is Beta-adrenergic receptor kinase 1 (Homo sapiens) (UniProt P25098). Kind of experiment: GRK2 binders displacing RNA aptamer, biochemical, validation, human GRK2, bead flow cytometry (AID 488806;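 active means aptamer binding inhibition above 30%, about 3 SD of noise from non-fluorescent compounds; inactive means inhibition at or below 30%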). As to conditions: bead-bound GRK2, FAM-aptamer displacement, at 10 µM, stronger effect = higher value.
Chain of Beta-adrenergic receptor kinase 1 (Homo sapiens) (P25098 whole entry, looked up): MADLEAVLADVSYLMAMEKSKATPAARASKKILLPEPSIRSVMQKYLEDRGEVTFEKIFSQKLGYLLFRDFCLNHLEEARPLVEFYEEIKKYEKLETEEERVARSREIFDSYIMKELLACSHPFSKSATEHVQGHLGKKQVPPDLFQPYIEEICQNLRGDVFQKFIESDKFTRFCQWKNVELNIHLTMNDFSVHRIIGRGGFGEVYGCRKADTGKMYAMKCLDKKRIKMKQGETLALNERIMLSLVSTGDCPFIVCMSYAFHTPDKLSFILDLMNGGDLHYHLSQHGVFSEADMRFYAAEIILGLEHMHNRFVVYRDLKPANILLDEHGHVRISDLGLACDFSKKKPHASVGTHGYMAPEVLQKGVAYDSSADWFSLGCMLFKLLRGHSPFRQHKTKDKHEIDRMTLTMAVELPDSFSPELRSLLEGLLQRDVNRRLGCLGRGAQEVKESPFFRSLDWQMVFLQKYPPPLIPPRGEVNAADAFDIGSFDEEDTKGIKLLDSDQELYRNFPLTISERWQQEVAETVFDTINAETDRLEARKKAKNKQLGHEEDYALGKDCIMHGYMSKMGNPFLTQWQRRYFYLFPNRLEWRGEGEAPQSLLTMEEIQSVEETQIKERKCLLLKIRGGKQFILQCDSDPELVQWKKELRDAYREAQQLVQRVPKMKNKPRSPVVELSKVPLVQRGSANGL
The target in experiment [10] is Beta-2 adrenergic receptor (Homo sapiens) (UniProt P07550). Kind of experiment: beta2AR agonists driving receptor internalization, pilot screen, cell-based, FAP fluorogen, flow cytometry, validation set (AID 504459;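 active means percent response above 42, roughly 3 SD of non-fluorescent test compounds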;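 further: agonist-driven loss of surface beta2AR via internalization measured by FAP dye flow cytometry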). As to conditions: Am2.2-beta2AR cells, FAP surface receptor flow cytometry; at 10 µM; stronger effect = higher value.
Chain of Beta-2 adrenergic receptor (Homo sapiens) (P07550 whole entry, looked up): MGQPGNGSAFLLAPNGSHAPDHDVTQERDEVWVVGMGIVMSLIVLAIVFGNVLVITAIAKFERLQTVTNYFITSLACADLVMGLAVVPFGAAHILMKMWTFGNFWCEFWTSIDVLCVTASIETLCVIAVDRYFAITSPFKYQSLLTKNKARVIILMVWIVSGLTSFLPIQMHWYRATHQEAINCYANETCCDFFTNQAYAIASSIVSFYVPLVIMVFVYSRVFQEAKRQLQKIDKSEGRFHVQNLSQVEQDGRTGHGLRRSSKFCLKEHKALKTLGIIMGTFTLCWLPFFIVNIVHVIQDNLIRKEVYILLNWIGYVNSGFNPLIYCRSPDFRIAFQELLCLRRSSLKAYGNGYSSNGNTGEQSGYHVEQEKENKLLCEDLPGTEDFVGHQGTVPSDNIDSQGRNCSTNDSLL
Experiment [11] concerns the target AP-2 complex subunit beta (Homo sapiens) (UniProt P63010). Kind of experiment: inhibitors of arrestin peptide binding to AP2, pilot screen, biochemical, validation set, GST-AP2 beads, flow cytometry (AID 504541;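 active means inhibition above 54%, about 3 SD of non-fluorescent compounds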;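 further: AP2 carries R879A mutation and is captured from E. coli lysate; bead-bound FITC arrestin peptide fluorescence measuring arrestin peptide binding to AP2; 0% = DMSO wells and 100% = excess unlabeled arrestin peptide control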). As to conditions: FITC arrestin peptide, at 10 µM, stronger effect = higher value, AP2 beta2 appendage fragment, R879A mutant.
Experiment [12] can be described thus: yeast V-ATPase proton transport modulators, S. cerevisiae, pHLuorin, HTS validation (AID 504600; in the data active means response above about 15%;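 further: plate controls were DMSO for no effect and reference compound for full effect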). To be noted: S. cerevisiae pHLuorin cytosolic pH, at 10 µM, stronger effect = higher value.
Experiment [13] has as its system anti-desmoglein-3 scFv antibody binding to human DSG3. Kind of experiment: inhibitors of anti-DSG3 scFv binding to DSG3, pilot screen, biochemical, validation compound set, bead-based, flow cytometry (AID 588368;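 active means binding below the plate cutoff, the plate median minus 3 SD, with a reading above zero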;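 further: signal is the median channel fluorescence of bead-bound GFP antibody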). To be noted: Protein G beads, DSG3-Fc, scFv-GFP binding, at 10 µM, stronger effect = lower value.
Experiment [14] can be described thus: inhibitors of fungal efflux pumps CDR1, CDR2, MDR1, pilot screen, validation compound set, multiplex, phenotypic (AID 588506;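 active means efflux inhibition above 0.42, the validation set average plus 4 SD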;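 further: Nile Red retained in cells so higher fluorescence means more efflux inhibition; 0 = negative control wells and 1 = enniatin B 25 µM full block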). To be noted: S. cerevisiae pump-expressing triplex, Nile Red efflux flow cytometry; at 10 µM; stronger effect = higher value; the pumps come from Candida albicans.
Experiment [15] concerns the target ATP-binding cassette sub-family B member 6 (Homo sapiens) (UniProt Q9NP58). Kind of experiment: ABCB6 transporter inhibitors, pilot screen, K562-ABCB6 cells, flow cytometry, validation set (AID 588550;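 active means inhibition above the screen-wide mean plus 3 SD, about 51%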;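 further: 0% = DMSO wells and 100% = benzethonium chloride 70 µM positive control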). To be noted: K562-ABCB6 porphyrin accumulation, 1 h, at 10 µM, stronger effect = higher value.
Experiment [16] can be described thus: promoters of myeloid differentiation in arrested cells, primary screen, cell-based, GFP/MAC1 double positive, flow cytometry, validation set (AID 588685;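 active means differentiation response of at least 50%, scaled between solvent and reference control, from cells with both markers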;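 further: compound exposure lasts four days before antibody staining and flow analysis; 0% = DMSO wells and 100% = 5 µM fulvestrant positive control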). To be noted: ER-HoxA9 marrow cells, stronger effect = higher value, normalized: vehicle 0, fulvestrant 100.

Chain of ATP-binding cassette sub-family B member 6 (Homo sapiens) (Q9NP58 whole entry, looked up): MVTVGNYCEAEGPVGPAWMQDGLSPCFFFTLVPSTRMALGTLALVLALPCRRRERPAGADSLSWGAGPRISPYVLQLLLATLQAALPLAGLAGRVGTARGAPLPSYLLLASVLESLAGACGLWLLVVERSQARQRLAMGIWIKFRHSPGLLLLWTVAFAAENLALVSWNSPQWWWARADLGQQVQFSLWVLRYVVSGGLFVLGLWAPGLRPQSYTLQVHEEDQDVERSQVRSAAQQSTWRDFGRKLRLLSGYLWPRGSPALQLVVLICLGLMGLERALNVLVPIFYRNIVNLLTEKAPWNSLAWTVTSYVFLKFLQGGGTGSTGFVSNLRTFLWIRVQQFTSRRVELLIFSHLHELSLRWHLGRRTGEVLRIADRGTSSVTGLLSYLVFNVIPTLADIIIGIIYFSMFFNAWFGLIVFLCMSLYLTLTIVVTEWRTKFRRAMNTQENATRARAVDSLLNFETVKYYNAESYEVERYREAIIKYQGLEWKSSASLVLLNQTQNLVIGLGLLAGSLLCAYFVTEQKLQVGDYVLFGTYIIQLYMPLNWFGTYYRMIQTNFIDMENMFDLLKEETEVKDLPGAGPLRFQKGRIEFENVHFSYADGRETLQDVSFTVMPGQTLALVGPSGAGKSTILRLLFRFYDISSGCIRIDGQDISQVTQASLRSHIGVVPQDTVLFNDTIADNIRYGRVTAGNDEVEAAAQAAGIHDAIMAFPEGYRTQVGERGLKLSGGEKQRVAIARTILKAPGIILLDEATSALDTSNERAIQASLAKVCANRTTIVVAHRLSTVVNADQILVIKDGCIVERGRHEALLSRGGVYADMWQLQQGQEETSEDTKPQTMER
Chain of AP-2 complex subunit beta (Homo sapiens) (P63010 whole entry, looked up, the tested form may be a part, one chain of several): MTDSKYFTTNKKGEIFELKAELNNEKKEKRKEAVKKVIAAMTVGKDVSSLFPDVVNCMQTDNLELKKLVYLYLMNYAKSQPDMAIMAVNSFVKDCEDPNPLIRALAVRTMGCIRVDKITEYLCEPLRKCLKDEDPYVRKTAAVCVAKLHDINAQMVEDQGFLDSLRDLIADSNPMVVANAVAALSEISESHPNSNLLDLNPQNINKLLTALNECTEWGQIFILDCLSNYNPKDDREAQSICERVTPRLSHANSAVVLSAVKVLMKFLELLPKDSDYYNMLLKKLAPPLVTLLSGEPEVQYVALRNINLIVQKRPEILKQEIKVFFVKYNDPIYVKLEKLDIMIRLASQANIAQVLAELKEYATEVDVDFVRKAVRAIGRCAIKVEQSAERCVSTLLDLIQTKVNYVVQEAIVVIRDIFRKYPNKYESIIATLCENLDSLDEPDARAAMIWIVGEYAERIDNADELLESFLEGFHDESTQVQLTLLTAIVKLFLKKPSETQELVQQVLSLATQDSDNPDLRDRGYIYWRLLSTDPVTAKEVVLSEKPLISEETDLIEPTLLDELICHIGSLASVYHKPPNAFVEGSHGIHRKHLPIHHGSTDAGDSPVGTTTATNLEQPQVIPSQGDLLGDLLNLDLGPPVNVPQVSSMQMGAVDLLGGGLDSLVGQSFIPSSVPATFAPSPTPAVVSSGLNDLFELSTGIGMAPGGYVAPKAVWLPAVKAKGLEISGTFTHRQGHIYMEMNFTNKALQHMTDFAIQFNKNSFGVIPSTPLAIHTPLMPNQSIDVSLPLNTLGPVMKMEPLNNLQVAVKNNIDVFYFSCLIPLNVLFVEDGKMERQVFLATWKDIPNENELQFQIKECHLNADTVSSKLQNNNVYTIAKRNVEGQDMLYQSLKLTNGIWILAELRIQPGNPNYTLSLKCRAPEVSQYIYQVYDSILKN

With `COC(=O)c1sccc1NC(=O)Nc1ccccc1F`, the percent of DMSO control GFP in experiment [1] is 100% (inactive). For the same molecule, the GFP response vs DMSO in experiment [2] was 103% (inactive); in [4], 88.2% (inactive). The percent response of DMSO control in [3] was 105% (inactive). Moreover, the GFP response, % of DMSO in experiment [5] is 101% (inactive). Besides, the double positive events in experiment [6] was found to be 69.3%. The vesicle binding response in experiment [6] is 197% (inactive). Moreover, the inhibition in experiment [7] was 5.61% (inactive); in experiment [11], -3.3% (inactive); in [15] it was 23% (inactive). Further, the superoxide response (% of plate) in [8] was 93.7% (inactive). Moreover, the aptamer binding inhibition in [9] is -3% (inactive). Also, the response was 2% (inactive) in experiment [10] and -6.01% (inactive) in experiment [12]. Moreover, the binding (% of control) in experiment [13] was 103% (inactive). Besides, in [14], the efflux inhibition (fraction of control) is -0.28 (inactive). Further, in experiment [16], the differentiation response was 7.13% (inactive).

In the case of `Cc1c(NC(=O)c2cccs2)cccc1[N+](=O)[O-]`, the percent of DMSO control GFP in experiment [1] was 102% (inactive). Besides, the GFP response vs DMSO in experiment [2] is 103% (inactive); in experiment [4], 107% (inactive). Moreover, the percent response of DMSO control in experiment [3] was 102% (inactive). Also, the GFP response, % of DMSO in experiment [5] is 99.1% (inactive). In experiment [6], this molecule came in with a double positive events of 67.8%. For the same molecule, the vesicle binding response in [6] was 342% (inactive). In addition, the inhibition in [7] is 2.93% (inactive); in experiment [11] it was -17.9% (inactive); in experiment [15] it was 1% (inactive). Also, the superoxide response (% of plate) in [8] is 95.5% (inactive). Further, the aptamer binding inhibition in [9] was -4% (inactive). For the same molecule, the response is 3.73% (inactive) in experiment [10] and -1.2% (inactive) in experiment [12]. For the same molecule, in [13], the binding (% of control) is 104% (inactive). In experiment [14], the efflux inhibition (fraction of control) was -0.01 (inactive). The differentiation response in experiment [16] was 18.8% (inactive).

`CC1(C)CC(C(CC(=O)N2CCCC2)Cc2ccccc2)CCO1` (stereo not drawn): the percent of DMSO control GFP in [1] is 100% (inactive). In addition, the GFP response vs DMSO in experiment [2] is 99.7% (inactive); in [4] it was 102% (inactive). In experiment [3], the percent response of DMSO control was 104% (inactive). Also, the GFP response, % of DMSO in experiment [5] was 106% (inactive). Moreover, the double positive events in experiment [6] is 62.9%. In addition, the vesicle binding response in [6] was 118% (inactive). For the same molecule, the results for the inhibition in [7], in experiment [11] and in [15] were -2.43% (inactive), 21.8% (inactive) and 18% (inactive), respectively. In [8], the superoxide response (% of plate) is 107% (inactive). Further, the aptamer binding inhibition in experiment [9] is -2% (inactive). Further, the response in [10] was -11% (inactive); in [12], -8.82% (inactive). For the same molecule, in experiment [13], the binding (% of control) was 103% (inactive). In addition, in [14], the efflux inhibition (fraction of control) was 0.36 (inactive). For the same molecule, the differentiation response in [16] is 15.9% (inactive).

Consider `COc1ccc(NC2=C(Cl)C(=O)N(c3ccccc3)C2=O)c(OC)c1`, for which, in experiment [1], the percent of DMSO control GFP was 105% (inactive). For the same molecule, the figures for the GFP response vs DMSO in experiment [2] and in [4] were 110% (inactive) and 106% (inactive), respectively. Moreover, the percent response of DMSO control in experiment [3] was 107% (inactive). Further, the GFP response, % of DMSO in experiment [5] was 109% (inactive). Further, the double positive events in experiment [6] is 60.1%. Also, the vesicle binding response in [6] is 159% (inactive). Further, the inhibition in experiment [7] was -1.09% (inactive); in experiment [11] it was 0.15% (inactive); in experiment [15], -3% (inactive). Besides, the superoxide response (% of plate) in [8] was 94.5% (inactive). For the same molecule, the aptamer binding inhibition in experiment [9] is 1% (inactive). The values for the response in experiment [10] and in [12] were 1.18% (inactive) and 1.06% (inactive), respectively. Besides, the binding (% of control) in [13] is 97% (inactive). Besides, the efflux inhibition (fraction of control) in experiment [14] was -0.25 (inactive). In experiment [16], the differentiation response was -4.57% (inactive).
